From PubChem BioAssay AID1159580 (chemical genetic matrix, 2015)
In all, about 5,500 compounds went through this assay and about 2,000 (36%) were called active. Another 18% or so got no clear call; they are omitted. Rule as the data show it: active = normalized growth mostly below about 0.91 (no sharp cut-off); inconclusive = no clear call, values can overlap the other calls; inactive = mostly above about 0.92. The list shows a part of the results.

Assay: chemical genetic growth profiling, strain panel (AID 1159580);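 also: tested at 20 µM; growth read once vehicle control cultures reached saturation at 30 °C; 1 = growth at the plate median or of vehicle wells; lower values mean less growth of the strain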
Conditions: growth OD

Measured: normalized growth

CCCNC1CCc2nc(N)sc2C1 (stereo unspecified)
inactive: S. cerevisiae deletion strains, locus YAL013W, strain DEP1, stronger effect = lower value 1.01 | S. cerevisiae deletion strains, locus YBR021W, strain FUR4, stronger effect = lower value 1.02 | S. cerevisiae deletion strains, locus YBR229C, strain ROT2, stronger effect = lower value 1.01 | S. cerevisiae deletion strains, locus YCL029C, strain bik1, stronger effect = lower value 0.997 | S. cerevisiae deletion strains, locus YDL035C, strain GPR1, stronger effect = lower value 1.02 | S. cerevisiae deletion strains, locus YDL074C, strain BRE1, stronger effect = lower value 1.04 | S. cerevisiae deletion strains, locus YDL101C, strain DUN1, stronger effect = lower value 1.01 | S. cerevisiae deletion strains, locus YDL134C, strain PPH21, stronger effect = lower value 1.01 | S. cerevisiae deletion strains, locus YDL185W, strain tfp1, stronger effect = lower value 1.01 | S. cerevisiae deletion strains, locus YDL192W, strain arf1, stronger effect = lower value 1 | S. cerevisiae deletion strains, locus YDR101C, strain arx1, stronger effect = lower value 0.988 | S. cerevisiae deletion strains, locus YDR150W, strain NUM1, stronger effect = lower value 1.01 | S. cerevisiae deletion strains, locus YDR162C, strain NBP2, stronger effect = lower value 1.01 | S. cerevisiae deletion strains, locus YDR318W, strain mcm21, stronger effect = lower value 1 | S. cerevisiae deletion strains, locus YDR388W, stronger effect = lower value 0.994 | S. cerevisiae deletion strains, locus YDR502C, strain sam2, stronger effect = lower value 0.995 | S. cerevisiae deletion strains, locus YEL061C, strain CIN8, stronger effect = lower value 1.01 | S. cerevisiae deletion strains, locus YER110C, stronger effect = lower value 0.99 | S. cerevisiae deletion strains, locus YER155C, strain BEM2, stronger effect = lower value 0.983 | S. cerevisiae deletion strains, locus YER167W, strain BCK2, stronger effect = lower value 1.01 | S. cerevisiae deletion strains, locus YGL078C, strain dbp3, stronger effect = lower value 1.01 | S. cerevisiae deletion strains, locus YGL086W, strain mad1, stronger effect = lower value 0.994 | S. cerevisiae deletion strains, locus YGL248W, strain PDE1, stronger effect = lower value 1.01 | S. cerevisiae deletion strains, locus YGR078C, strain PAC10, stronger effect = lower value 1.03 | S. cerevisiae deletion strains, locus YGR135W, strain pre9, stronger effect = lower value 1 | S. cerevisiae deletion strains, locus YGR229C, strain SMI1, stronger effect = lower value 1.03 | S. cerevisiae deletion strains, locus YGR252W, strain gcn5, stronger effect = lower value 1.03 | S. cerevisiae deletion strains, locus YHR030C, strain SLT2, stronger effect = lower value 1.01 | S. cerevisiae deletion strains, locus YHR079C, strain IRE1 (second series), stronger effect = lower value 0.995 | S. cerevisiae deletion strains, locus YHR094C, strain hxt1, stronger effect = lower value 1 | S. cerevisiae deletion strains, locus YHR129C, strain ARP1, stronger effect = lower value 1.01 | S. cerevisiae deletion strains, locus YHR200W, strain rpn10, stronger effect = lower value 1 | S. cerevisiae deletion strains, locus YIL066C, strain RNR3, stronger effect = lower value 1.02 | S. cerevisiae deletion strains, locus YIL073C, strain SPO22, stronger effect = lower value 1.03 | S. cerevisiae deletion strains, locus YIL125W, strain kgd1, stronger effect = lower value 1 | S. cerevisiae deletion strains, locus YIR030C, strain dcg1, stronger effect = lower value 0.998 | S. cerevisiae deletion strains, locus YJL095W, strain BCK1, stronger effect = lower value 1.02 | S. cerevisiae deletion strains, locus YJL134W, strain LCB3, stronger effect = lower value 1.01 | S. cerevisiae deletion strains, locus YJL168C, strain set2, stronger effect = lower value 1 | S. cerevisiae deletion strains, locus YJL187C, strain SWE1 (second series), stronger effect = lower value 1.01 | S. cerevisiae deletion strains, locus YJR043C, strain POL32, stronger effect = lower value 1 | S. cerevisiae deletion strains, locus YJR075W, strain HOC1, stronger effect = lower value 1 | S. cerevisiae deletion strains, locus YKL009W, strain mrt4, stronger effect = lower value 1.02 | S. cerevisiae deletion strains, locus YKL068W, stronger effect = lower value 1.01 | S. cerevisiae deletion strains, locus YKL085W, strain MDH1 (second series), stronger effect = lower value 1.01 | S. cerevisiae deletion strains, locus YKL085W, strain MDH1, stronger effect = lower value 1.01 | S. cerevisiae deletion strains, locus YKL190W, strain CNB1, stronger effect = lower value 1.02 | S. cerevisiae deletion strains, locus YKR001C, strain vps1, stronger effect = lower value 1.01 | S. cerevisiae deletion strains, locus YLR039C, strain RIC1, stronger effect = lower value 1.05 | S. cerevisiae deletion strains, locus YLR058C, strain SHM2, stronger effect = lower value 1.01 | S. cerevisiae deletion strains, locus YLR102C, strain apc9, stronger effect = lower value 0.997 | S. cerevisiae deletion strains, locus YLR262C, strain YPT6, stronger effect = lower value 1.06 | S. cerevisiae deletion strains, locus YLR268W, strain sec22, stronger effect = lower value 0.992 | S. cerevisiae deletion strains, locus YLR330W, strain CHS5, stronger effect = lower value 1.01 | S. cerevisiae deletion strains, locus YLR342W, strain FKS1 (second series), stronger effect = lower value 1.02 | S. cerevisiae deletion strains, locus YLR371W, strain rom2, stronger effect = lower value 1 | S. cerevisiae deletion strains, locus YLR418C, strain cdc73, stronger effect = lower value 1.01 | S. cerevisiae deletion strains, locus YML016C, strain PPZ1, stronger effect = lower value 1 | S. cerevisiae deletion strains, locus YML032C, strain rad52, stronger effect = lower value 0.992 | S. cerevisiae deletion strains, locus YML124C, strain tub3, stronger effect = lower value 1 | S. cerevisiae deletion strains, locus YMR078C, strain ctf18, stronger effect = lower value 0.999 | S. cerevisiae deletion strains, locus YMR223W, strain ubp8, stronger effect = lower value 1.01 | S. cerevisiae deletion strains, locus YMR263W, strain SAP30, stronger effect = lower value 1.01 | S. cerevisiae deletion strains, locus YMR307W, strain GAS1, stronger effect = lower value 0.995 | S. cerevisiae deletion strains, locus YNL067W, strain RPL9B, stronger effect = lower value 1.01 | S. cerevisiae deletion strains, locus YNL128W, strain TEP1, stronger effect = lower value 1.02 | S. cerevisiae deletion strains, locus YNL153C, strain GIM3, stronger effect = lower value 1 | S. cerevisiae deletion strains, locus YNL233W, strain BNI4, stronger effect = lower value 1.01 | S. cerevisiae deletion strains, locus YNL250W, strain rad50, stronger effect = lower value 0.996 | S. cerevisiae deletion strains, locus YNL271C, strain bni1, stronger effect = lower value 0.993 | S. cerevisiae deletion strains, locus YNL298W, strain CLA4, stronger effect = lower value 1.03 | S. cerevisiae deletion strains, locus YNL307C, strain MCK1, stronger effect = lower value 0.995 | S. cerevisiae deletion strains, locus YNL322C, strain KRE1, stronger effect = lower value 1.01 | S. cerevisiae deletion strains, locus YNR052C, strain pop2, stronger effect = lower value 1 | S. cerevisiae deletion strains, locus YOL006C, strain TOP1, stronger effect = lower value 1.03 | S. cerevisiae deletion strains, locus YOL012C, strain htz1 1.08 | S. cerevisiae deletion strains, locus YOL147C, strain pex11, stronger effect = lower value 0.995 | S. cerevisiae deletion strains, locus YOR061W, strain CKA2, stronger effect = lower value 1.01 | S. cerevisiae deletion strains, locus YOR069W, strain VPS5, stronger effect = lower value 1.01 | S. cerevisiae deletion strains, locus YOR136W, strain idh2, stronger effect = lower value 1 | S. cerevisiae deletion strains, locus YOR144C, strain elg1, stronger effect = lower value 1.01 | S. cerevisiae deletion strains, locus YOR184W, strain ser1, stronger effect = lower value 1.02 | S. cerevisiae deletion strains, locus YOR316C, strain cot1, stronger effect = lower value 1 | S. cerevisiae deletion strains, locus YPL055C, strain LGE1, stronger effect = lower value 1.06 | S. cerevisiae deletion strains, locus YPL241C, strain CIN2, stronger effect = lower value 1.01 | S. cerevisiae deletion strains, locus YPR119W, strain clb2, stronger effect = lower value 1.01 | S. cerevisiae deletion strains, locus YPR141C, strain kar3, stronger effect = lower value 0.996 | S. cerevisiae deletion strains, locus YPR163C, strain tif3, stronger effect = lower value 0.993 | S. cerevisiae deletion strains, locus YPR167C, strain met16, stronger effect = lower value 1.01 | S. cerevisiae deletion strains, strain wtn01, stronger effect = lower value 0.989 | S. cerevisiae strains, strain wild type, stronger effect = lower value 1.01
